Assay results as given in PubChem BioAssay AID1159606 (Sanford-Burnham Center for Chemical Genomics, 2016).
In all, about 360,000 compounds went through this assay and about 7,300 (2%) were called active. No stated cut-off is given here; in the data, active means inhibition above about 50%; inactive means the rest. The list comes from a sample in which actives are over-represented; it also holds similar structures and randomly drawn compounds.

Assay: blockers of TWEAK-induced Fn14 reporter activity – luciferase reporter cells, uHTS, primary screen (AID 1159606)
Settings: TWEAK-stimulated Fn14 reporter cells, luciferase luminescence, 8 h; at 10 µM; active compounds read high
In the case of `COc1cccc2c1C(=O)c1c(O)c3c(c(O)c1C2=O)CC(O)(C(C)=NNC(=O)c1ccc(Cl)c(Cl)c1)CC3OC1CC(N)C(O)C(C)O1` (stereo not given), the inhibition is reported as 100% (active). With `CC1(C)OC(=O)C2=C(C[C@@H](C3CCCC3)O[C@@H]2c2ccc(Cl)cc2)O1` the inhibition was 1.8% (inactive). With `O=C(CNc1ccccc1N1CCCC1=O)Nc1cc(Cl)ccc1-n1cncn1` the inhibition was 2.85% (inactive). With `CC(C)CNC(=O)C1(C)CCCN1C(=O)CSc1ccccc1` (stereo not given) the inhibition was 24.6% (inactive). In the case of `O=C(O)C(F)(F)C(NCc1ccccc1)c1ccccc1` (stereo not given), the inhibition is reported as -8.01% (inactive). With `CC1(C)Cc2ccccc2/C(=C/C(=O)c2ccccc2)N1` the inhibition was -22.4% (inactive). In the case of `O=C(OCC(=O)N1CCCCCC1)c1ccc(Br)c(S(=O)(=O)N2CCOCC2)c1`, the inhibition is reported as -3.85% (inactive). With `Cc1ccccc1C(CC(=O)c1cccs1)C(C#N)C#N` (stereo not given) the inhibition was 83.8% (active). For `O=C(NCC(=O)N1CCN(c2ccccc2O)CC1)c1ccc2ccccc2c1`, the inhibition was -22.9% (inactive). With `N#Cc1ccc(-c2nc3c(Cl)cc(C(F)(F)F)cn3c2Cc2ccccc2C(F)(F)F)cc1` the inhibition was -2.71% (inactive). For `COc1cc(C(O)c2nc(-c3cccc(C(=O)O)c3)cs2)ccc1F` (stereo not given), the inhibition was -19.5% (inactive). With `Nc1ccccc1-c1nc2ccncc2[nH]1` the inhibition was -11.5% (inactive). In the case of `CNC(=O)C(NC(=O)c1ccccc1)=C(C)C`, the inhibition is reported as 4.65% (inactive). For `O=C(NC1CC1)c1ccc(-c2ccccc2)cc1`, the inhibition was -4.49% (inactive). For `CC(=O)C1=C(C)NC2=C(C(=O)CC(C)(C)C2)C1C` (stereo not given), the inhibition was 16% (inactive). In the case of `O=c1c2c(ncn1Cc1ccccc1)nc1n2CCC1`, the inhibition is reported as -3.28% (inactive). With `COc1ccc2cc(C(=O)NCC3CCCO3)[nH]c2c1` (stereo not given) the inhibition was -11.1% (inactive). For `CC(NC(=O)CCCC1CCCCC1)c1ccc(S(N)(=O)=O)cc1` (stereo not given), the inhibition was 11.9% (inactive). In the case of `COc1ccc(/C=N/Nc2ccccc2C(=O)O)cc1`, the inhibition is reported as 57% (active). In the case of `CSc1ncnc2c1ncn2CC(=O)C1CCC2C3CCC4=CC(=O)CCC4(C)C3CCC12C` (stereo not given), the inhibition is reported as 105% (active). In the case of `CN1CCN(c2ccc([N+](=O)[O-])c(Sc3nc4ccccc4[nH]3)c2)CC1`, the inhibition is reported as 17% (inactive). In the case of `CC(C)Nc1ncnc2c1ncn2[C@H]1CN(Cc2ccncc2)C[C@@H](CO)O1`, the inhibition is reported as -31.2% (inactive). For `O=C(CSc1nnc(-c2ccco2)o1)NCC(=O)c1ccccc1`, the inhibition was 7.83% (inactive). In the case of `Cc1ccc2occ(/C=N/NC(=O)c3ccccc3C)c(=O)c2c1`, the inhibition is reported as 70.5% (active). With `C=CCOc1cccc(CNn2cn[nH]c2=S)c1` the inhibition was 22.9% (inactive). For `CN1CCN(c2ccc3c(c2)OC[C@H](Cc2ccccc2)NS3(=O)=O)CC1`, the inhibition was -3.51% (inactive). For `O=C(Nc1ccc2ccccc2c1)Nc1ccc2snnc2c1`, the inhibition was 74.8% (active). For `CC1Sc2ccc(S(=O)(=O)CCC(=O)NCc3ccccc3Cl)cc2NC1=O` (stereo not given), the inhibition was 0.42% (inactive). For `O=C(Cc1ncc(C(F)(F)F)cc1Cl)Nc1cccc(Br)c1`, the inhibition was 6.6% (inactive). With `O=C(Nc1cc(C(F)(F)F)ccc1Cl)c1cc2nc3c(c(C(F)(F)F)n2n1)CCCC3` the inhibition was 76.7% (active). In the case of `COC(=O)c1ccc(Nc2ncnc3sccc23)cc1`, the inhibition is reported as -10.3% (inactive). For `COC(=O)[C@]12CCCCC=C1N(CCC1=CCCCC1)C(=O)[C@H](CC(=O)NCC1CCCCC1)C2`, the inhibition was 9.77% (inactive). In the case of `Cc1ccc(-c2cc(=O)[nH]c(NCc3ccccc3)n2)cc1`, the inhibition is reported as 9.23% (inactive). For `Cc1noc(C)c1S(=O)(=O)N1CCCC(C(=O)Nc2nccs2)C1` (stereo not given), the inhibition was 4.3% (inactive). In the case of `CNS(=O)(=O)c1ccc(NC(=O)C2CC(=O)N(c3ccc(Cl)cc3)C2)cc1` (stereo not given), the inhibition is reported as 14.4% (inactive). In the case of `CC1CCCC(C)N1/N=C/c1ccccc1OC(F)F` (stereo not given), the inhibition is reported as -5.12% (inactive). For `CSc1ncccc1C(=O)Nc1ccc2c(c1)OCO2`, the inhibition was 1.24% (inactive). For `CCCNC(=O)c1c(Cl)cnn1-c1ccc(C)cc1`, the inhibition was -19.4% (inactive). For `COc1ccc(C2(C)ON(c3ccccc3C(F)(F)F)C2=O)cc1` (stereo not given), the inhibition was -8.35% (inactive). For `Cc1ccsc1C(=O)OCC(=O)Nc1cccc(F)c1`, the inhibition was -31.6% (inactive). With `N#Cc1cccc(NC(=O)COC(=O)c2ccccc2C(=O)c2ccc(Cl)c([N+](=O)[O-])c2)c1` the inhibition was 99.5% (active). In the case of `O=C(COC(=O)c1cc(=O)[nH]c2ccccc12)NCc1cccc(Cl)c1`, the inhibition is reported as -18.6% (inactive). For `CC(=NCc1ccco1)c1c(C(F)(F)F)[nH]n(-c2nc3ccccc3s2)c1=O`, the inhibition was 75.8% (active). With `COC(=O)c1onc(-c2c(OC)cc(OC)cc2OC)c1C(=O)OC` the inhibition was 10.7% (inactive). For `COc1ccc(C2CC(=O)C=C(NCC3CCCO3)C2)cc1` (stereo not given), the inhibition was -25.7% (inactive). For `COc1ccc(N2C(=O)CCC(C(=O)Nc3ccccn3)C2c2ccc(OC)c(OC)c2)cc1` (stereo not given), the inhibition was 2.83% (inactive). In the case of `Cc1cc(C)cc(N(CCC#N)C(=O)CN2C(=O)NC3(CCCC3)C2=O)c1`, the inhibition is reported as -2.17% (inactive). In the case of `C[C@H](CO)N1C[C@H](C)[C@H](CN(C)C(=O)Nc2ccc3c(c2)OCO3)Oc2ncc(Br)cc2C1=O`, the inhibition is reported as -2.28% (inactive). For `Oc1c(CN2CCN(c3ccc(F)cc3)CC2)cc(Cl)c2cccnc12`, the inhibition was 104% (active). In the case of `Cc1ccc(C(=O)N/C(=C\c2cccs2)C(=O)NCCc2ccccn2)cc1C`, the inhibition is reported as 5.63% (inactive). With `NC(=O)c1ncn([C@@H]2O[C@H](CN=C3NS(=O)(=O)c4ccccc43)[C@@H](O)[C@H]2O)n1` the inhibition was -2.64% (inactive). For `COc1ccc(NC(=O)ON=C2c3ccccc3-c3ccccc32)cc1`, the inhibition was 57.8% (active). With `C=CCOC(=O)C1=C(C)NC(C)=C(C(=O)OCC=C)C1c1cccs1` the inhibition was 20.3% (inactive). With `O=C(Nc1ccc2c(c1)OCO2)C1CC1(Cl)Cl` (stereo not given) the inhibition was -7.08% (inactive). With `CN(C)/C=C/c1c(C#N)c(=O)ncn1Cc1ccccc1` the inhibition was 1.93% (inactive). With `CCOC(=O)[C@]12CCC=C1N(CCC1=CCCCC1)C(=O)[C@H](CC(=O)NCc1ccc(C)o1)C2` the inhibition was 5.47% (inactive). In the case of `COc1cc2[nH]c(=S)n(CCN3CCCCC3C)c(=O)c2cc1OC` (stereo not given), the inhibition is reported as 77.3% (active). With `Cc1ccc2c(c1)N(CCCC(=O)NCc1cccnc1)C(=O)CO2` the inhibition was 7% (inactive). In the case of `CCOc1ccc(NC(=O)CN(C)C(=O)CSc2ccccc2)cc1OCC`, the inhibition is reported as 2.8% (inactive). For `COc1cccc2c(C)c(C(=O)O)[nH]c12`, the inhibition was 74.4% (active). With `O=C(NCc1ccc2c(c1)OCO2)c1cc([N+](=O)[O-])ccc1N1CCOCC1` the inhibition was 9.16% (inactive). In the case of `O=C(NC1=CC(=O)c2ccccc2C1=O)c1ccccc1`, the inhibition is reported as 67.5% (active). With `COC(=O)c1[nH]c2ccc(Br)cc2c1NC(=O)Oc1ccccc1` the inhibition was 5.94% (inactive). With `Fc1ccc2nc(-c3ccccc3)nc(SCc3nnc(-c4ccccc4)o3)c2c1` the inhibition was 1.42% (inactive). In the case of `COC1=CC(=O)OC(C)(c2ccccc2)C1` (stereo not given), the inhibition is reported as 20.1% (inactive). For `CCOC(=O)CCP(=O)(O)C(O)(c1ccccc1)c1ccccc1`, the inhibition was -6.25% (inactive). For `CCCN(CC(=O)Nc1ccc(OC)c(OC)c1)CC(=O)Nc1ccc(F)c(F)c1F`, the inhibition was -5.89% (inactive). In the case of `CN(C)S(=O)(=O)N1CCN(c2ccc([N+](=O)[O-])cc2)CC1`, the inhibition is reported as -16% (inactive). In the case of `COC(=O)c1cc(NC2c3ccccc3C(=O)N2c2ccc(Cl)cn2)cc(C(=O)OC)c1` (stereo not given), the inhibition is reported as -15.2% (inactive). With `COc1ccc(C(=O)NCC[N+](C)(C)C)cc1` the inhibition was 7.64% (inactive). With `Cc1ccc(C)c2[nH]c(=O)c(CCNC(=O)CC(C)C)cc12` the inhibition was -18.2% (inactive). In the case of `Cc1cccnc1CCNC(=O)C1CCC(=O)N(Cc2cccc(F)c2)C1` (stereo not given), the inhibition is reported as -10.1% (inactive). For `COC(=O)c1ccc2nc(-c3ccc(C)cc3)c(Cc3ccc(OC)cc3C)n2c1`, the inhibition was -18.1% (inactive). With `CCOC(=O)C(C)n1nc(-c2ccccc2)c2ccccc2c1=O` (stereo not given) the inhibition was 7.15% (inactive). For `CC(NC(=O)COC(=O)Cn1cc(C(F)(F)F)ccc1=O)c1ccccc1` (stereo not given), the inhibition was 19.7% (inactive). In the case of `Cc1ccc(NC(=O)Nc2ccc3oc(C)nc3c2)cc1`, the inhibition is reported as -4.94% (inactive). With `Cc1ccc(-n2c(C)cc(C(=O)CN3C(=O)C(=O)N(C4CCCC4)C3=O)c2C)cc1` the inhibition was 40.7% (inactive). For `NC(=O)COC(=O)c1sc2cc(F)ccc2c1Cl`, the inhibition was -16.4% (inactive). For `COc1ccc(-c2nc(-c3ccccc3)no2)c(OC)c1`, the inhibition was 96.2% (active). With `CCN1C(=O)/C(=C2\SC(N3CCCCC3)=NC2=O)c2ccccc21` the inhibition was -25.1% (inactive). For `NS(=O)(=O)c1ccc(NC(=O)COC(=O)CCc2c[nH]c3ccccc23)cc1`, the inhibition was -2.39% (inactive). In the case of `O=C(Nc1nnc(C2CC2)s1)c1ccccn1`, the inhibition is reported as 65.5% (active). For `Cc1ccc(S(=O)(=O)N(CC(=O)N/N=C/c2ccc(F)cc2)c2cccc3cccnc23)cc1`, the inhibition was -1.02% (inactive). In the case of `COc1cccc2cc(C(=O)N(C)C)c(=O)oc12`, the inhibition is reported as 0.46% (inactive). In the case of `O=S(=O)(c1ccc(F)cc1)N1CCN=C1SCc1cccc(F)c1`, the inhibition is reported as -11.2% (inactive). In the case of `Oc1c(Cl)cc(Cl)c(Cl)c1Cc1c(O)c(Cl)cc(Cl)c1Cl`, the inhibition is reported as 64% (active). In the case of `O=C1N/C(=C/c2cccn2-c2ccccc2)C(=O)N1c1cccc(Cl)c1`, the inhibition is reported as 62.3% (active). For `CCN(CC)c1ncnc2c1ncn2[C@H]1CN(Cc2cccs2)C[C@@H](CO)O1`, the inhibition was -23.3% (inactive). In the case of `O=C(COC(=O)C1CCN(S(=O)(=O)c2ccc3c(c2)OCCO3)CC1)Nc1ccccc1OC(F)F`, the inhibition is reported as -22.5% (inactive). For `O=C(O)Cc1csc(NC(=O)CSc2nnnn2-c2ccc(O)cc2)n1`, the inhibition was 58.4% (active).
